Screening results (PubChem BioAssay)
D1 agonist: agonists of human D1 dopamine receptor. P21728. HEK293 T-REx D1 cells, calcium flux, agonist mode. activation, % at 2 µM. actives 1% (n = 360,000); also: 0% is about no effect
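Tetracycline-induced HEK293 TREx D1 cells, force-coupled to calcium signalling, were dye-loaded with a no-wash calcium kit. Compound was pin-added after a 10 s baseline. Fluorescence was read kinetically at 1 cycle/s for 180 s, with calcium rises flagged as agonism.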
D1 antagonist: antagonists of human D1 dopamine receptor; P21728; HEK293 TREx D1 cells, calcium flux, dopamine EC80; stronger effect = lower value; activity change, negative = inhibition, % at 10 µM; actives 3.2% (n = 360,000); AID 504652; in the data active = activity change below about -30%; also: % is scaled to controls: 0 for no effect and ±100 for the full control effect
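After overnight tetracycline induction at 30 C, force-coupled D1 HEK293 cells took up a no-wash calcium dye at room temperature. Compounds were added and monitored 180 s, and the response to EC80 dopamine was then recorded.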
D1 PAM: potentiators of human D1 dopamine receptor | HEK293 TREx D1 cells, calcium flux, dopamine EC20 potentiation | P21728 | actives 0.036% (n = 360,000) | potentiation, % at 10 µM; in the data active = potentiation above about 30%; also: 0% is about no effect
TRHR enhancer: TRH receptor (human) allosteric enhancement; P34981; actives 0.66% (n = 360,000); enhancement, % at 2 µM; AID 493056; TRHR cells, fluo-8 calcium fluorescence, EC20 TRH enhancement; in the data active = enhancement above about 30%; also: 0% is about no effect
Target sequence (P34981 whole entry, looked up): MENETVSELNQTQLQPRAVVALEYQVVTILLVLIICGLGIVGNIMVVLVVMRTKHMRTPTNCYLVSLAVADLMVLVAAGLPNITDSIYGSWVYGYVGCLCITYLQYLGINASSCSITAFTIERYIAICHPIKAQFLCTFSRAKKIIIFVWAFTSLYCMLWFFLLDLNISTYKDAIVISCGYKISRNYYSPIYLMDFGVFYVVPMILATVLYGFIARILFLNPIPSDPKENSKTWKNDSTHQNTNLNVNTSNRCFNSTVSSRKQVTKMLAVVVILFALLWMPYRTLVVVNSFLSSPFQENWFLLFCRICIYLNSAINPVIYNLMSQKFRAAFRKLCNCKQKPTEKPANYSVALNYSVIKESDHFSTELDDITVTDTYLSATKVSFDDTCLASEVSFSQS
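TRHR-expressing cells loaded with fluo-8 calcium dye were read kinetically (ex 480/em 530) during compound addition, then stimulated with an EC20 of TRH (10 nM final). Enhancement of the Gq-mediated intracellular calcium response was scored.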
TRHR ag: agonists of human TRH receptor. TRHR cells, calcium flux fluo-8, FDSS agonist mode. activation, % at 2 µM. actives 0.18% (n = 360,000). AID 493084; also: 0% is about no effect
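In this calcium-flux screen, cells bearing human TRHR are dye-loaded with fluo-8, baselined for 10 cycles, then exposed to library compounds; positive kinetic calcium responses during the agonist phase mark hits, with TRH as control.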
Starred values were filed as active, the others as inactive; . = no result given. Shown are actives, neighbours in structure and some others; about 4.6% of the full set was active somewhere. Rule as the data show it, unless noted: active = activation above about 30%; inactive = the rest.

SMILES	D1 agonist	D1 antagonist	D1 PAM	TRHR enhancer	TRHR ag
O=c1[nH]ncc2c3ccccc3n(Cc3cccc(Cl)c3)c12	51.5*	12.7	-4.3	-2.4	10.2
c1ccc(-c2ccccc2OCCCCN2CCCCC2)cc1	9.1	-7.6	-6.0	-0.7	-1.2
CCOc1ccc(S(=O)(=O)NCCC(=O)N(C)CC(=O)Nc2ccc(OC)cc2)cc1	1.6	-43.3*	-11.4	15.4	0.1
CCOc1cccc2sc(N3CCN(C(=O)C(C)(C)C)CC3)nc12	-1.3	.	-1.1	-5.6	-0.4
COc1ccc2c(c1OC)C(=O)N1c3ccccc3COC21 (stereo unspecified)	-0.5	-5.9	-3.9	25.0	0.0
O=C(O)c1ccccc1NCc1ccco1	2.6	2.7	8.1	-2.7	-0.3
O=S(=O)(c1ccccc1)C1CON(Cc2ccccc2)C1c1ccccc1 (stereo unspecified)	1.9	-9.1	-3.2	14.4	0.8
CCOCCCNC(=O)c1ccc2c(c1)NC(=O)C(CS(=O)(=O)Cc1ccc(F)cc1Cl)N2 (stereo unspecified)	-1.1	0.2	0.5	7.2	0.7
NC(=Nc1ccccc1)Nc1ccccc1	89.9*	-26.5	-1.2	6.6	95.6*
Cc1c(Cl)cccc1-n1ncc(C(=O)NC2CCCC2)c1C1CCN(C(=O)OC(C)(C)C)CC1	0.0	-80.0*	3.0	-7.2	-0.2
COC(=O)CCCCCCCCCCN1CCCCC1	10.5	-0.5	-0.1	-1.5	0.8
Cc1nc(-c2ccccc2)sc1C(=O)CSc1ccc(Br)cc1	10.7	-36.5*	-1.8	1.5	2.3
Cc1ccc2nc(SCc3ccc([N+](=O)[O-])cc3)[nH]c2c1	2.9	-35.3*	-4.8	-11.1	1.8
COc1ccccc1N=Nc1[nH]c2ccc(C)cc2c1O	0.8	-8.3	-5.2	34.1*	0.0
CCCCCCN(CCCCCC)C(=O)Cc1c(-c2ccc(F)cc2)[nH]c2ccccc12	-0.6	-60.6*	-7.0	8.3	0.0
CCOC(=O)c1cc(S(=O)(=O)NCc2ccc(C)cc2)[nH]n1	2.2	4.2	4.2	0.7	22.9
Cc1ccc(CN(C(=O)COc2c(C)cccc2C)C2CCS(=O)(=O)C2)o1 (stereo unspecified)	-2.4	-42.8*	2.2	-4.7	-0.5
O=C(Nc1ccccc1)Nc1ccc2snnc2c1	25.1	-51.9*	-5.3	-6.5	2.8
CC(C)Oc1ccc(CNC(=O)c2ccc(CS(=O)Cc3ccccc3Cl)o2)cc1 (stereo unspecified)	19.8	3.6	-5.9	3.3	-2.4
CCOc1ccc(NC(=O)c2ccc3c(c2)CCN3S(=O)(=O)CC)cc1	3.4	-1.3	-0.9	0.8	0.6
O=C(O)c1ccc(/C=N/NC(=O)C(O)(c2ccccc2)c2ccccc2)cc1	8.7	-31.6*	0.0	15.4	0.0
CCOc1ccccc1NC(=O)NCc1noc2ccc(C)cc12	2.5	-15.9	-5.8	-10.6	0.2
COc1cc(OC)c(N2CC(C(=O)Nc3cccc(C(=O)NC4CC4)c3)CC2=O)cc1Cl (stereo unspecified)	0.2	2.7	-3.1	0.2	0.4
COC(=O)c1cc(=O)n(CCc2ccc(OC)cc2)c(=Nc2ccc(F)c(Cl)c2)s1	7.3	-59.7*	-7.9	3.0	-0.5
CN1CCN(c2ncc3c(n2)CCN(Cc2ccccc2Cl)C3)CC1	8.2	-17.7	-1.1	6.5	0.1
SMILES	D1 agonist	D1 antagonist	D1 PAM	TRHR enhancer	TRHR ag
CCN(Cc1ccccc1)c1ccc(/C=C(\C#N)c2ccccn2)cc1	31.4*	11.5	10.3	6.4	5.0
O=C(N/N=C/c1ccc([N+](=O)[O-])cc1)c1cc2ccccc2o1	0.6	-16.4	-5.3	-2.3	-0.1
CCOc1ccc(/C=C/c2nc(C#N)c(Nc3ccc(OC)cc3)o2)cc1	2.7	4.5	0.1	-0.2	0.0
CC(=O)CN1C(=O)NC2(CCCc3ccccc32)C1=O (stereo unspecified)	0.9	10.9	7.2	0.0	0.2
CCc1ccc(C(=O)c2cnc3ccc(F)cc3c2S(=O)(=O)c2ccccc2)cc1	2.4	-42.3*	-6.9	-1.1	-0.5
Cc1ccc2nc(N3CCC(C(=O)NCc4ccc(F)cc4)CC3)[nH]c2c1	0.6	-9.8	2.6	2.9	-0.5
COc1cccc(CSc2nc3n(n2)C(c2cccc(F)c2)C(C(=O)Nc2ccccc2C)=C(C)N3)c1 (stereo unspecified)	9.8	-11.5	-3.3	0.0	0.6
CCOC(=O)c1c(C)[nH]c(C(=O)N/N=C/c2ccc(Br)cc2)c1C	3.0	-40.4*	-7.4	-5.0	-1.5
CCn1ncc([N+](=O)[O-])c1C(=O)Nc1c(C)nn(Cc2ccc(F)cc2)c1C	2.1	-40.1*	-3.1	-3.6	-1.2
COc1ccc(C=O)cc1COc1ccccc1F	-1.1	-6.6	0.5	-0.4	-0.4
COc1ccc(-n2c(NCCN(C)C)nc3sc4c(c3c2=O)CCCCC4)cc1	56.0*	2.0	-4.3	1.0	2.0
N#Cc1nc(COc2ccccc2Cl)oc1N1CCCC1	2.2	-30.8*	-2.6	-10.0	-1.2
COc1ccc(Cl)cc1NC(=O)CCN1C(=O)C2C3CCC(C3)C2C1=O (stereo unspecified)	2.4	2.4	-4.5	-3.9	-1.1
O=C(CNC(=O)c1ccc(S(=O)(=O)N2CCCC2)cc1)N/N=C/c1ccccc1Cl	1.8	-0.9	-5.8	0.6	-1.0
O=C(Nc1cccc(Cl)c1)c1c(NC(=O)C(F)(F)F)sc2c1CCCC2	16.3	-34.6*	-2.8	-7.9	4.7
Cc1cccc(N(C2C=CS(=O)(=O)C2)S(=O)(=O)c2ccccc2)c1 (stereo unspecified)	0.1	-59.5*	-5.0	-4.1	-0.3
O=C(CSc1ccccc1F)NNC(=O)c1ccncc1	1.4	5.2	2.7	4.9	0.3
O=C(CCn1c(=O)[nH]c2ccccc2c1=O)N1CCN(c2ccc(Cl)cc2)CC1	6.1	-31.5*	-4.0	26.7	-0.5
OCCN1CCN(C(c2ccc(Cl)cc2Cl)c2sc3nc(-c4ccco4)nn3c2O)CC1 (stereo unspecified)	-2.4	.	1.6	-10.0	-0.1
COc1ccc(Cl)cc1NC(=O)Cn1c2ncccc2c(=O)n1-c1ccc(C)c(C)c1	0.9	20.5	-1.6	-4.2	0.1
O=C(CN1C(=O)CCSc2ccc(S(=O)(=O)N3CCCC3)cc21)Nc1cccc(F)c1	-0.7	17.2	0.8	-2.8	-0.1
COc1ccc(CNC(=O)CCc2c(C)nn(-c3ccc(N4CCCC4)nn3)c2C)c(OC)c1	0.7	2.4	-2.6	0.7	0.0
COc1ccc(-c2cc(OC(=O)c3ccccc3Cl)c3c(C)oc(C)c3c(=O)c2)cc1OC	2.5	-0.2	1.6	10.2	-1.1
COc1ccc(S(=O)(=O)N(CCc2ccccc2)CC(=O)NCc2ccccc2)cc1OC	1.7	-16.1	1.0	-1.8	0.3
